High-throughput results (PubChem)
MARV entry inh – inhibitors of Marburg virus binding or cell entry | Marburg virus pseudotyped entry inhibition, cell reporter | Potency, µM (series often up to 37.8 µM), for the others: at the highest dose activity change, negative = inhibition, usual class: inhibitors | actives 1.8% (n = 300,000) | AID 540276; calls by dose curve; tested in HEK293 cells
LASV entry inh – blocks Lassa virus binding to or entry into cells | Lassa virus pseudotype entry inhibition, cell reporter | Potency, µM (titrated, usually from 37.9 µM), for the others: top-dose activity change, negative = inhibition, actives largely listed as inhibitors | actives 1.2% (n = 300,000) | AID 540256; calls by dose curve; tested in HEK293 cells; also: nearly all actives have a fitted effect of over 50% in size
FMDV inh – blocks foot and mouth disease virus | FMDV antiviral cell-based qHTS | Potency, µM (top dose mostly 57.9 µM), for the others: at the highest dose activity change, negative = inhibition, most hits filed as inhibitors | actives 1.2% (n = 410,000) | AID 1159524; calls by dose curve; tested in HEK293T cells; also: read-out not given here; nearly all actives have a fitted effect of over 45% in size
HCV inhibitor – blocks hepatitis C virus; Huh7.5.1 HCVcc-Cre infection, luciferase reporter, 44 h; Potency, µM (doses to about 41.8 µM), for the others: at the top dose activity change, negative = inhibition, most hits filed as inhibitors; actives 3.4% (n = 340,000); AID 651820
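Cells seeded at 1,000/well and cultured 4 h, then compounds added followed by HCVcc-Cre virus (~0.5 moi). After 44 h further culture, luciferase substrate was added, plates held 15 min at room temperature, and luminescence read for 15 sec.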
RE007 growth inh – less growth of the S. pombe RE007 Vpr strain | Potency, µM (doses to about 92.2 µM), for the others: top-dose activity change, negative = less growth, actives largely listed as inhibitors | actives 0.21% (n = 360,000) | S. pombe RE007 Vpr strain, BacTiter-Glo ATP luminescence, 24 h | AID 651644; active = well fitted falling curve with a large enough effect; inconclusive = small, poorly fitted or top-dose-only effect; inactive = no such curve, though single readings can be large or run the other way; also: nearly all actives have a fitted effect of over 50% in size
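Fission yeast RE007 carrying one integrated HIV-1 vpr copy, seeded at OD 0.01 in PMG+AL medium with 23 nL pinned compound. Grown 24 h at 30 degrees; viability read by BacTiter-Glo luminescence after 5 min.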
Sm TGR inh – S. mansoni TGR enzyme inhibition | actives 3% (n = 360,000) | Q962Y6 | purified TGR, DTNB reduction, TNB absorbance 405 nm | Potency, µM (doses to about 114 µM), without a hit: at the highest dose activity change, negative = inhibition, actives largely listed as inhibitors; also: nearly all actives have a fitted effect of over 60% in size
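First, TGR (20 nM dispensed) and NADPH were mixed with compound. Second, a 15 min room-temperature incubation followed. Third, further NADPH and then DTNB were added to start the reaction. Finally, TNB absorbance was monitored kinetically.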
Active calls of the source: *; ? = inconclusive; · = no result given; [ ] = another dose, or the depositor's remark. Rows were chosen to be rich in hits. Some 7.2% of all compounds tested hit in one or more screens of this group. Unless noted, calls follow the shape of the dose curve; as a rule, active = well fitted curve in the direction sought with a large enough effect; inconclusive = small, poorly fitted or top-dose-only effect, or another doubt; inactive = no such curve, though single readings can be large; an effect the other way counts as inactive or inconclusive. % is scaled to controls: 0 for no effect and ±100 for the full control effect; potency is read from the fitted curve at half-maximal effect.

SMILES	MARV entry inh	LASV entry inh	FMDV inh	HCV inhibitor	RE007 growth inh	Sm TGR inh
O=C1C(=O)N(Cc2cccc([N+](=O)[O-])c2)c2ccccc21	11.2µM*	?	-20.4%	-2.4%	16.5%	-2.2%
COc1ccccc1-c1cc(C(F)(F)F)nc(S(=O)(=O)CCCC(=O)O)n1	?	7.3%	25.1µM*	27.7%	-4.9%	?
COc1c2ccccc2nc2occc12	·	·	-2.4%	·	·	·
Cc1noc(/C=C/c2ccco2)c1S(=O)(=O)N1CCC(C(=O)NC(C)c2ccccc2)CC1 (stereo unspecified)	3.6%	·	-14.3%	?	2.3%	0.0%
CCCSc1nnc(NC(=O)Nc2ccc(C)cc2)s1	?	8.4%[46.1 µM]	1.6%	-3.8%	-3.2%	14.4%
O=C(c1noc2c1CCCCC2)N1CCN(c2ccc(Cl)cc2)CC1	·	-12.2%[46.1 µM]	?	·	·	6.9%
Cc1ccc(S(=O)(=O)c2nc(Nc3ccccc3C#N)sc2Cl)cc1	0.9%	-3.0%	-0.1%	-21.5%	12.0%	-6.2%
COCCn1c(C)cc(O)c(C(c2ccc(F)cc2)N2CCC(C)CC2)c1=O (stereo unspecified)	·	0.4%[46.1 µM]	-7.3%	·	·	10µM*
S=C(NCc1ccc(Cl)cc1)NC1CCN(Cc2ccccc2)CC1	6.31µM*	?	-25.0%	3.98µM*	-15.8%	-8.2%
Cc1cccc(-n2ncc3c(N4CCCCCC4)ncnc32)c1	·	-5.1%[46.1 µM]	15.8µM*	·	·	11.3%
COc1ccccc1-c1nc(S(=O)(=O)c2ccc(Cl)cc2)c(N2CCCCCC2)o1	-4.2%[46.1 µM]	-17.5%[46.1 µM]	0.8%	·	·	?
C[C@@H]1CC[C@H]2C(=O)N3[C@@H](CC[C@@H](C)[C@@H]3c3ccc(Br)cc3)C(=O)N2[C@@H]1c1ccc(Br)cc1	-24.7%[14.2 µM]	·	·	·	·	·
CC(=O)Nc1cccc(-c2ccnc3c2CC(C)(C(=O)NCc2cccs2)O3)c1 (stereo unspecified)	·	·	-24.0%	·	-12.9%	·
CN(C)c1ccc(CNC(=O)C2CCN(Cc3cc4ccccc4n3Cc3ccccc3)CC2)cc1	·	?	-19.5%	·	·	1.4%
O=C1CCN(c2ccc([N+](=O)[O-])cc2F)CC1	20.6%[46.1 µM]	-6.5%	1.9%	-29.4%	14.6%	39.8µM*
CCCC(=O)c1cc(CP(=O)(OCC)OCC)oc1C	·	·	-3.3%	6.5%	8.3%	28.2µM*
Cc1ccc(C)c(NC(=O)c2ccc(=O)n(Cc3ccc(F)cc3)c2)c1	·	0.8%[46.1 µM]	-23.8%	·	·	-0.1%
CCc1ccc(NC(=O)CSC2=C(C#N)C(c3ccc4c(c3)OCO4)CC(=O)N2)cc1 (stereo unspecified)	-2.5%	0.0%	·	11.2µM*	-17.8%	·
Cc1ccc(CCNC(=O)CCc2cn(Cc3ccccc3C)c3ccccc23)cc1	·	?	-10.1%	·	·	3.8%
CC(C)(C)OC(=O)N1CC=C2C(C#N)=C(N)C(C#N)(C#N)C(c3cccs3)C2C1 (stereo unspecified)	-22.7%	-11.0%	22.4µM*	?	13.9%	?
O=C(CSc1nc2ccccc2[nH]1)Nc1nc(-c2ccc(Br)cc2)cs1	?	?	22.4µM*	-29.7%	2.9%	1.0%
Cc1ccc(-n2nc(CO)c(C(=O)NCc3cccnc3)n2)cc1	?	-6.5%[46.1 µM]	?	·	·	2.0%
CCCOc1ccc([C@@H]2C3CN(C(=O)OCC)CC=C3C(C#N)=C(N)C2(C#N)C#N)cc1OC (stereo partly specified)	-0.1%	10.3µM*	0.0%	-19.7%	-2.7%	?
O=C(NC[C@H]1CCCO1)c1cccc2c1C(=O)c1ccc(-c3ccc(F)cc3OCc3ccccc3)cc1S2(=O)=O	·	·	?	10µM*	15.5%	·
COc1ccc(CNC(=O)C(=O)NCC(c2cccnc2)N2CCN(c3ccccc3)CC2)cc1 (stereo unspecified)	·	10.7%[46.1 µM]	-9.7%	·	·	1.8%
SMILES	MARV entry inh	LASV entry inh	FMDV inh	HCV inhibitor	RE007 growth inh	Sm TGR inh
Oc1ccc2c(c1)[C@H]1CCC[C@]1(N1CCOCC1)O2	22.1%	·	·	·	·	·
Cc1cccc2nc(-c3cccnc3)c(Nc3ccc(C(C)C)cc3)n12	?	?	28.2µM*	·	·	-13.3%
CCOP(=O)(Cc1ccc(C(C)(C)CC(C)=O)o1)OCC	·	·	-21.7%	18.3%	12.6%	15.8µM*
CCOC(=O)/C=c1/s/c(=C\c2c(OC)ccc3ccccc23)c(=O)n1CC(=O)NCC1CCCO1 (stereo unspecified)	?	?	-11.2%	?	-2.1%	·
CCCCOc1cccc(C(=O)O)c1	?	4.2%	12.2%	-3.0%	-23.0%	5.9%
O=C(CCNc1ccccc1)c1cccc([N+](=O)[O-])c1	?	-0.1%	-4.3%	-17.7%	11.2µM*	0.447µM*
Cc1cc(C)cc(N(CCC#N)C(=O)CSc2nc3ccccc3c(=O)[nH]2)c1	10µM*	?	-21.7%	-18.6%	2.4%	·
CN1C/C(=C/c2ccncc2)C(=O)/C(=C/c2ccncc2)C1	-0.4%[46.1 µM]	?	-6.7%	16.3%	-4.4%	?
CCCSc1nnc(NC(=O)Nc2ccc(F)cc2)s1	?	?	-24.9%	?	1.2%	89.1µM*
COc1cc(-c2nc3ccccn3c2/N=C/c2ccccc2)ccc1O	10.9%	10.5%	·	14.0%	-1.5%	-10.0%
COC(=O)C(C)Sc1nc(NCc2ccccc2)nc(N(C)C)n1 (stereo unspecified)	9.3%[46.1 µM]	12.2%	-13.3%	3.16µM*	42.3%	-6.7%
CCOc1ccc(CN(C)C(=O)CCc2ccc(S(=O)(=O)N3CCCCCC3)cc2)cc1	·	·	?	3.98µM*	3.7%	3.5%
COC(=O)/C(=C/c1c[nH]c2ccccc12)[N+](=O)[O-]	13.2%	-1.6%	·	-6.8%	-12.5%	44.7µM*
Cc1cc(CNC(=O)c2cccc3c2C(=O)c2ccc(-c4ccc(F)cc4OCc4ccccc4)cc2S3(=O)=O)c(C(F)(F)F)o1	·	·	-9.0%	?	-12.3%	·
COc1ccc(-c2oc3ncn4nc(-c5ccccc5O)nc4c3c2-c2ccc(OC)cc2)cc1	·	-1.1%[46.1 µM]	-0.9%	·	·	-3.8%
CN1C/C(=C\c2ccc(N3CCOCC3)cc2)C(=O)/C(=C/c2ccc(N3CCOCC3)cc2)C1	?	1.6%	?	11.2µM*	0.3%	?
CC1=NNC(=O)/C1=C\c1cn(-c2ccccc2)nc1-c1cccs1	-41.2%	?	10µM*	?	-2.2%	2.3%
O=C(CC(=O)c1ccccc1)Nc1cccc([N+](=O)[O-])c1	·	·	51.5%	·	-1.5%	·
Cc1ccc(CNC(=O)[C@H](C)N2C(=O)N3CCc4c([nH]c5ccccc45)[C@@]3(C)C2=O)cc1	·	·	?	?	-9.7%	15.5%
CCN1CCN(Cc2cccc(Oc3ccc(Cl)cc3)c2)CC1	?	?	·	12.6µM*	12.4%	0.0%
COc1cc(OC)c(OC)cc1CN1CCN(Cc2ccc(C(F)(F)F)cc2)CC1	·	·	?	11.2µM*	-1.8%	0.5%
COc1ccc(CCN2C(=O)c3cccc4c(C(=O)N5CCCCC5)ccc(c34)C2=O)cc1OC	?	?	14.1µM*	-23.4%	12.2%	-0.7%
Cc1ccc(CNC(=O)c2cn(C)c(=O)c3c2c2ccccc2n3C)o1	-5.2%	3.6%	-3.4%	-14.5%	-5.0%	22.4µM*
Cc1ccc(NCCC(=O)c2cccc([N+](=O)[O-])c2)cc1	3.4%	2.8%	29.3%	?	5.62µM*	0.398µM*
